Among the data in PubChem BioAssay (NCATS) are Potency values, retold here.

Inconclusive results are not listed. The source made the active and inactive calls. Calls follow the shape of the dose curve; as a rule, active = well fitted inhibition curve with a large enough effect; inconclusive = small, poorly fitted or top-dose-only effect; inactive = no such curve, though single readings can be large or run the other way. *1 amine or outer side, *2 acyl side, *3 side chain or, on linkers, in order; H or OH if unused. Where a SMILES comes first, the peptide text is derived from it. Bridges are numbered along the chain shown (N, C = ends). [ ]: non-standard residue; d: D form. The star is where a group is joined. ξ: configuration not given here. ξhTyr(3S-OH,4S-OH,3'-OSO3H) = NC(C(=O)O)[C@H](O)[C@@H](O)c1ccc(O)c(OS(=O)(=O)O)c1; Orn(4R-OH,5R-OH) = O=C([C@H](C[C@@H](O)[C@@H](O)N[*:3])N[*:1])[*:2]; X2 = CCCCCOc1ccc(-c2cc(-c3ccc(C(=O)*)cc3)no2)cc1; X3 = C[C@H]1CN([*:1])C(C(=O)[*:2])[C@H]1O; ξGln(3R-OH) = NC(=O)C[C@@H](O)C(N)C(=O)O; ξPro(4R-OH) = O=C(O)C1C[C@@H](O)CN1; ξThr(3R) = C[C@@H](O)C(N)C(=O)O
Potency is read from the fitted curve at half-maximal effect.

This assay in a line: Confirmatory screen NINDS Rhodamine qHTS for Zika virus inhibitors (AID 1347161). Also: nearly all actives have a fitted effect of over 60% in size. The settings on record: purified enzyme assay, Rhodamine110 substrate fluorescence, 15 min; series mostly up to 114 µM. In short, it runs like this: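 Aprotinin served as in-plate control. Conditions: 25 nM linked NS2B-NS3, pH 8.0 Tris buffer, titrated compounds, 15 min preincubation and 15 min reaction with 1.5 microM Rhod110 substrate at room temperature.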
With `COc1cc(Nc2ccc([N+](=O)[O-])cc2C(=O)O)cc2ccccc12`, the Potency was 2.21 µM (active).

Take `CCCCCOc1ccc(-c2cc(-c3ccc(C(=O)N[C@H]4C[C@@H](O)[C@@H](O)NC(=O)C5[C@@H](O)[C@@H](C)CN5C(=O)C([C@H](O)CC(N)=O)NC(=O)C([C@H](O)[C@@H](O)c5ccc(O)c(OS(=O)(=O)O)c5)NC(=O)C5C[C@@H](O)CN5C(=O)C([C@@H](C)O)NC4=O)cc3)no2)cc1` (stereo partly drawn) (X2-[Orn(4R-OH,5R-OH)][ξThr(3R)][ξPro(4R-OH)][ξhTyr(3S-OH,4S-OH,3'-OSO3H)][ξGln(3R-OH)][X3]; lactam 1-C): the Potency was 4.29 µM (active).

`Cc1ccc2[nH]c(=O)c(C3=NN(C(=O)CCC(=O)O)C(c4ccc(Br)cc4)C3)c(-c3ccccc3)c2c1` (stereo not drawn): the Potency was 3.93 µM (active).

For `COc1cc(/C=C/c2ccccc2)c(C(=O)O)c(O)c1CC=C(C)C`, the Potency was 4.85 µM (active).

On to `COc1cc2c(c(O)c1OC/C=C(\C)CC/C=C(/C)CCC=C(C)C)CN(C(CCC(=O)O)C(=O)O)C2=O` (stereo not drawn), for which the Potency is 2.71 µM (active).

Turning to `C/C=C/C=C/C=C/C(=O)O[C@@H]1[C@@H](OC)C2=C(C(=O)N(C(CCC(=O)O)C(=O)O)C2)[C@@]2(C)CCCC(C)(C)[C@H]12` (stereo partly drawn), the Potency is 2.71 µM (active).

Turning to `O=C1NC(=O)/C(=C/c2cccc(C(F)(F)F)c2)S1`, the Potency was 3.93 µM (active).

As for `CC1C(O)C(O)C2C(C(=O)OCCc3ccc(O)cc3)=COC(O[C@@H]3O[C@H](CO)[C@@H](O)[C@H](O)[C@H]3O)C12` (stereo partly drawn), the Potency is 15.2 µM (active).

Turning to `C/C(=C\CC/C(C)=C/CC[C@]1(C)CCc2cc(O)cc(C)c2O1)CC/C=C(\C)C(=O)O`, the Potency is 1.92 µM (active).

Regarding `Cc1cc(C)c2nc(-c3ccccn3)cc(C(=O)Nc3ccc(S(=O)(=O)Nc4onc(C)c4C)cc3)c2c1`, the Potency is 3.12 µM (active).

As for `O=C(O)C1(c2ccc(-c3ccc(Cl)c(Cl)c3)c(F)c2)CC1`, the Potency is 6.98 µM (active).

For `COc1cc(C)c(C(=O)OC2C(C)OC(OC3CCC(C)C4C3C=C(C)C3/C(C)=C\CC/C(C)=C/C5(C)C=C(C(=O)O)C(C)CC56OC(=O)/C(=C(\O)C34C)C6=O)C(O)C2O)c(OC)c1` (stereo not drawn), the Potency was 1.32 µM (active).

Regarding `C=C1C2CCC3C(CCC4[C@@]3(C)CCC[C@@]4(C)C(=O)O)(C2)[C@@H]1OC(=O)/C(C)=C\C` (stereo partly drawn), the Potency is 6.07 µM (active).
